Measured values as given in PubChem BioAssay (NCATS).
Inconclusive results are not listed. A call without a number means that no potency is given here. Calls of active or inactive are those of the source. Calls follow the shape of the dose curve; as a rule, active = well fitted inhibition curve with a large enough effect; inconclusive = small, poorly fitted or top-dose-only effect; inactive = flat fitted curve, though single readings scatter.

What follows are compounds tested against Aldehyde dehydrogenase, mitochondrial (Homo sapiens) (UniProt P05091) (assay: qHTS for Inhibitors of the Aldehyde Dehydrogenase Family (ALDH2) Primary screen (AID 2061308; also: nearly all actives have a fitted effect of over 55% in size)). Details: ALDH2 enzyme inhibition qHTS, 1536-well; series mostly up to 56 µM.
For c1ccc(-c2ncc(CN3CCN(c4ncccn4)CC3)[nH]2)cc1, the Potency was “inactive”.
With COc1cc2nc(N3CCN(C(=O)COc4c(OC)cccc4C(C)C)CC3)nc(N)c2cc1OC the Potency was “inactive”.
With O=C(c1ccc(F)cc1)C1CCN(CCn2c(=O)nc3n(c2=O)CCCC3)CC1 the Potency was “inactive”.
In the case of CC(C)(O)c1ccccc1CC[C@@H](SCC1(CC(=O)O)CC1)c1cccc(/C=C/c2ccc3ccc(Cl)cc3n2)c1, the Potency is reported as “inactive”.
For Cc1cc(NC(=O)NCCN2CCC(O)(Cc3ccccc3)CC2)c2ccccc2n1, the Potency was “inactive”.
For CCCCc1ccc(C(=O)Nc2cc(-c3ccc(Cl)cc3)nn2-c2ccc(Cl)cc2)cc1, the Potency was “inactive”.
For CSc1ccc(C(=O)N[C@@H]2CCCC[C@@H]2NC(=O)CNC(=O)c2cc(C(F)(F)F)ccc2NC(=O)NC(C)C)cc1, the Potency was “inactive”.
With NC(=O)CCCSc1nc(N)nc(-c2c(Cl)cc3c4c(cccc24)COC3)n1 the Potency was “inactive”.
COC(=O)CCc1ccc(OCC(O)CNC(C)C)cc1 (stereo unspecified) was tested, and the Potency was “inactive”.
With OC(CC1c2ccccc2-c2cncn21)C1CCCCC1 (stereo unspecified) the Potency was “inactive”.
With COc1ccc2c(c1O[C@H]1CCNC1)CCC2 the Potency was “inactive”.
c1cc(OCCCN2CCCCC2)ccc1CN1CCCCC1 was tested, and the Potency was “inactive”.
In the case of CCOC(=O)[C@H](CCc1ccccc1)CC1(C(=O)N[C@H]2CCc3ccccc3N(CC(=O)O)C2=O)CCCC1, the Potency is reported as “inactive”.
For O=C(O)c1ccccc1NC(=O)N1CCC(c2ccccc2C(F)(F)F)CC1, the Potency was “inactive”.
With COc1c(F)cccc1C(=O)N1C[C@@H](C)CC[C@H]1CNc1ccc(Br)cn1 the Potency was “inactive”.
With Cn1c(=O)cc(N2CCCC(N)C2)n(Cc2ccccc2C#N)c1=O (stereo unspecified) the Potency was “inactive”.
